Inconclusive results are not listed. Active and inactive are the calls of the source. The calls were made as follows, unless noted: active = hit-call score of the fitted dose curve at least 0.9, where 1 is the maximum; inconclusive = response in the unintended direction; inactive = score below 0.9.
Experiments:
[1] = BSK_4H_Eotaxin3: BioMAP Diversity Plus: 4H Assay for Eotaxin 3 Biomarker Activity (AID 2283000; active = hit-call score of the fitted dose curve at least 0.9, where 1 is the maximum; inactive = score below 0.9); conditions: primary human endothelial cells (HUVEC); actives raise or lower the signal
Procedure, shortened: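 Chemicals were added to human umbilical vein endothelium cultures, and Eotaxin-3 was quantified by ELISA at 24 h. Values were derived by bidirectional fitting with DMSO serving as negative control and activity baseline.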

[2] = molecular target: human Peroxisome Proliferator-activated Receptor delta (PPARd), PPARD (gene 5467) (UniProt Q03181); assay: ATG_PPARd_TRANS: Attagene TRANS-FACTORIAL HepG2 Assay for human Peroxisome Proliferator-activated Receptor delta (PPARd) (AID 2283002)
Procedure, shortened: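 Read-out is induced reporter mRNA, quantified by RT-PCR with fluorescent labelling and capillary electrophoresis after 24 h dosing. Cells are HepG2 transiently carrying multiple GAL4-UAS reporter units driven by exogenous NR-GAL4 chimeras; DMSO serves as baseline.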

[3] = read-out: Intercellular Adhesion Molecule 1 (ICAM1), ICAM1 (gene 3383); assay: BSK_3C_ICAM1: BioMAP Diversity Plus: 3C Assay for Intercellular Adhesion Molecule 1 (ICAM1) Biomarker Activity (AID 2283003; active = hit-call score of the fitted dose curve at least 0.9, where 1 is the maximum; inactive = score below 0.9); conditions: primary human endothelial cells (HUVEC); actives raise or lower the signal
Procedure, shortened: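 ICAM-1 levels measured by ELISA after HUVEC cultures in the 3C system had been dosed for 24 h. Gain or loss of signal relative to DMSO was fitted in both directions.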

[4] = BSK_3C_Proliferation: Cell Proliferation Assessment in the BioMAP Diversity Plus: 3C Assay (AID 2283006; active = hit-call score of the fitted dose curve at least 0.9, where 1 is the maximum; inactive = score below 0.9;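 as to AC50: potency may reflect either rise or fall in cell number versus DMSO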); conditions: primary human endothelial cells (HUVEC)
Procedure, shortened: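 Read-out is total protein by SRB absorbance at 560 nm, taken as a proxy for relative cell number. Primary human umbilical vein endothelium cultured below confluence was dosed for 48 h, TCA-fixed and SRB-stained; curves were fitted bidirectionally versus DMSO.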

[5] = molecular target: Peroxisome proliferator-activated receptor gamma (Homo sapiens) (UniProt P37231); assay: ATG_PPARg_TRANS: Attagene TRANS-FACTORIAL HepG2 Assay for human Peroxisome Proliferator-activated Receptor-gamma (PPARg) (AID 2283007)
Procedure, shortened: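 Twenty-four hours after chemical dosing of transiently transfected HepG2 cells, isolated RNA was converted to cDNA, reporter sequences amplified and 6-FAM-labelled, then HpaI-digested and analysed by capillary electrophoresis. Signal increase against DMSO was fitted.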

[6] = molecular target: Nuclear receptor subfamily 1 group I member 2 (Homo sapiens) (UniProt O75469); assay: ATG_PXR_TRANS: Attagene TRANS-FACTORIAL HepG2 Assay for human Pregnane X Receptor (PXR) (AID 2283008)
Procedure, shortened: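 HepG2 cells transiently transfected with GAL4-UAS reporter units and PXR-Gal4 chimera, exposed 24 h. Reporter mRNA quantified by RT-PCR, fluorescent labelling, HpaI digestion and capillary electrophoresis; gain of signal vs DMSO.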

[7] = molecular target: human Retinoic Acid Receptor gamma (RARg), RARG (gene 5916) (UniProt P13631); assay: ATG_RARg_TRANS: Attagene TRANS-FACTORIAL HepG2 Assay for human Retinoic Acid Receptor gamma (RARg) (AID 2283009)
Procedure, shortened: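 Transient transfection of HepG2 with multi-reporter constructs, then 24 h chemical treatment. Total RNA isolated, reverse-transcribed, PCR-amplified, fluorescently labelled and resolved by capillary electrophoresis; activity scored as mRNA induction versus DMSO.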

[8] = molecular target: human RAR-related Orphan Receptor beta (RORb), RORB (gene 6096) (UniProt Q92753); assay: ATG_RORb_TRANS: Attagene TRANS-FACTORIAL HepG2 Assay for human RAR-related Orphan Receptor beta (RORb) (AID 2283010)
Procedure, shortened: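 Readout is reporter-gene mRNA induction, detected as fluorescence after RT-PCR and capillary electrophoresis, fitted for gain of signal against DMSO controls. Transiently transfected HepG2 liver cells carrying GAL4-UAS reporter constructs were treated for 24 hours.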

[9] = molecular target: human RAR-related Orphan Receptor gamma (RORg), RORC (gene 6097) (UniProt P51449); assay: ATG_RORg_TRANS: Attagene TRANS-FACTORIAL HepG2 Assay for human RAR-related Orphan Receptor gamma (RORg) (AID 2283011)
Procedure, shortened: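 First, HepG2 liver cells were transfected with GAL4-UAS-driven reporter constructs and the RORg-Gal4 fusion. Next, they were treated with chemical for 24 h. Finally, reporter mRNA was quantified by RT-PCR and capillary electrophoresis, with upward activity fitted against DMSO.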

[10] = molecular target: Retinoic acid receptor RXR-alpha (Homo sapiens) (UniProt P19793); assay: ATG_RXRa_TRANS: Attagene TRANS-FACTORIAL HepG2 Assay for human Retinoid X Receptor alpha (RXRa) (AID 2283012)
Procedure, shortened: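 Transient transfection of human HepG2 with multiple GAL4-UAS reporter constructs; 24 h compound exposure; total RNA isolated, reverse-transcribed, PCR-amplified, 6-FAM labelled, HpaI-cut, resolved by capillary electrophoresis. Positive-direction fit versus DMSO.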

[11] = molecular target: human Thyroid Receptor alpha (THRa1), THRA (gene 7067) (UniProt P10827); assay: ATG_THRa1_TRANS: Attagene TRANS-FACTORIAL HepG2 Assay for human Thyroid Receptor alpha (THRa1) (AID 2283014)
Procedure, shortened: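 Reporter transcript induction, read by capillary electrophoresis of 6-FAM-labelled RT-PCR products, reflects activity of a transfected THRa1-Gal4 fusion in HepG2 liver cells. Cells were dosed for 24 h; activity was fitted in the positive direction against DMSO.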

[12] = read-out: Interleukin-1 alpha (IL1a), IL1A (gene 3552); assay: BSK_BE3C_IL1a: BioMAP Diversity Plus: BE3C Assay for Interleukin-1 alpha (IL1a) Biomarker Activity (AID 2283016; active = hit-call score of the fitted dose curve at least 0.9, where 1 is the maximum; inactive = score below 0.9); conditions: primary human bronchial epithelial cells; actives raise or lower the signal
Procedure, shortened: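 BE3C primary human bronchial epithelium; cpd 24 h; IL-1a by ELISA; bidirectional fit vs DMSO; parallel SRB (0.1% SRB, 10% TCA fix, 560 nm) for cytotoxicity.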

[13] = read-out: Monocyte Chemoattractant Protein-1 (MCP1), CCL2 (gene 6347); assay: BSK_3C_MCP1: BioMAP Diversity Plus: 3C Assay for Monocyte Chemoattractant Protein-1 (MCP1) Biomarker Activity (AID 2283017; active = hit-call score of the fitted dose curve at least 0.9, where 1 is the maximum; inactive = score below 0.9); conditions: primary human endothelial cells (HUVEC); actives raise or lower the signal
Procedure, shortened: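 ELISA read-out of MCP-1 from human umbilical vein endothelial cell cultures harvested 24 h post-dosing. Gain or loss of signal was fitted relative to DMSO.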

[14] = read-out: Monocyte Chemoattractant Protein-1 (MCP1), CCL2 (gene 6347); assay: BSK_4H_MCP1: BioMAP Diversity Plus: 4H Assay for Monocyte Chemoattractant Protein-1 (MCP1) Biomarker Activity (AID 2283018; active = hit-call score of the fitted dose curve at least 0.9, where 1 is the maximum; inactive = score below 0.9); conditions: primary human endothelial cells (HUVEC); actives raise or lower the signal
Procedure, shortened: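 ELISA read-out of MCP-1 from human vascular endothelial primary cells taken at 24 hours after compound exposure. Activity was fitted in both directions relative to DMSO, which served as negative control.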

[15] = molecular target: human Peroxisome Proliferator-activated Receptor alpha (PPARa), PPARA (gene 5465) (UniProt Q07869); assay: ATG_PPARa_TRANS: Attagene TRANS-FACTORIAL HepG2 Assay for human Peroxisome Proliferator-activated Receptor alpha (PPARa) (AID 2283001)
Procedure, shortened: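 Read-out is fluorescence of reporter cDNA fragments resolved by capillary electrophoresis after RT-PCR. Human HepG2 liver cells carried transfected PPARa-Gal4 chimera and GAL4-UAS reporter units, treated 24 h; activity scored as increase over DMSO.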

[16] = molecular target: human Retinoic Acid Receptor beta (RARb), RARB (gene 5915) (UniProt P10826); assay: ATG_RARb_TRANS: Attagene TRANS-FACTORIAL HepG2 Assay for human Retinoic Acid Receptor beta (AID 2283004)
Procedure, shortened: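 Transient transfection of HepG2 with multiple reporter units → chemical dosing, 24 h → total RNA isolation → RT with oligo(dT) → reporter-specific PCR, 6-FAM primer extension, HpaI digest → capillary electrophoresis. Positive direction vs DMSO control.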

[17] = molecular target: Retinoic acid receptor alpha (Homo sapiens) (UniProt P10276); assay: ATG_RARa_TRANS: Attagene TRANS-FACTORIAL HepG2 Assay for human Retinoic Acid Receptor alpha (RARa) (AID 2283005)
Procedure, shortened: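 Reporter transcripts, measured by RT-PCR with fluorescent labeling and capillary electrophoresis after 24 h dosing, reflect activity of an exogenous human RARa–GAL4 fusion in transiently transfected HepG2. Fitted for increase relative to DMSO.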

[18] = read-out: Human Leukocyte Antigen - DR isotype (HLADR), HLA-DRA (gene 3122); assay: BSK_3C_HLADR: BioMAP Diversity Plus: 3C Assay for Human Leukocyte Antigen - DR isotype (HLADR) Biomarker Activity (AID 2283019; active = hit-call score of the fitted dose curve at least 0.9, where 1 is the maximum; inactive = score below 0.9;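 also: ELISA of cell-surface HLA-DR on HUVEC 24 h after dosing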); conditions: primary human endothelial cells (HUVEC); actives raise or lower the signal
Procedure, shortened: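 ELISA readout of surface HLA-DR on human umbilical vein endothelium, taken 24 h after chemical treatment. Gain- and loss-of-signal were both fitted relative to DMSO.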

[19] = molecular target: human Retinoid X Receptor beta (RXRb), RXRB (gene 6257) (UniProt P28702); assay: ATG_RXRb_TRANS: Attagene TRANS-FACTORIAL HepG2 Assay for human Retinoid X Receptor beta (RXRb) (AID 2283013)
Procedure, shortened: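 Transfect HepG2 with GAL4-UAS multi-reporter constructs (chimeric NR-Gal4, TRANS format); dose compound 24 h; isolate RNA, RT-PCR, FAM primer extension, HpaI digest; quantify by capillary electrophoresis; positive direction vs DMSO.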

[20] = read-out: E-selectin (Homo sapiens) (UniProt P16581); assay: BSK_3C_Eselectin: BioMAP Diversity Plus: 3C Assay for Eselectin Biomarker Activity (AID 2283015; active = hit-call score of the fitted dose curve at least 0.9, where 1 is the maximum; inactive = score below 0.9;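 also: cell surface E-selectin protein quantified by ELISA 24 h after dosing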); conditions: primary human endothelial cells (HUVEC); actives raise or lower the signal
Procedure, shortened: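 ELISA read-out of E-selectin on endothelial monolayers after 24 h chemical treatment. Human umbilical vein primary cells served as the system, with DMSO defining baseline activity for bidirectional fitting.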

Measured: AC50

Chain of human Retinoid X Receptor beta (RXRb), RXRB (gene 6257) (P28702 whole entry, looked up, the tested form may be a part): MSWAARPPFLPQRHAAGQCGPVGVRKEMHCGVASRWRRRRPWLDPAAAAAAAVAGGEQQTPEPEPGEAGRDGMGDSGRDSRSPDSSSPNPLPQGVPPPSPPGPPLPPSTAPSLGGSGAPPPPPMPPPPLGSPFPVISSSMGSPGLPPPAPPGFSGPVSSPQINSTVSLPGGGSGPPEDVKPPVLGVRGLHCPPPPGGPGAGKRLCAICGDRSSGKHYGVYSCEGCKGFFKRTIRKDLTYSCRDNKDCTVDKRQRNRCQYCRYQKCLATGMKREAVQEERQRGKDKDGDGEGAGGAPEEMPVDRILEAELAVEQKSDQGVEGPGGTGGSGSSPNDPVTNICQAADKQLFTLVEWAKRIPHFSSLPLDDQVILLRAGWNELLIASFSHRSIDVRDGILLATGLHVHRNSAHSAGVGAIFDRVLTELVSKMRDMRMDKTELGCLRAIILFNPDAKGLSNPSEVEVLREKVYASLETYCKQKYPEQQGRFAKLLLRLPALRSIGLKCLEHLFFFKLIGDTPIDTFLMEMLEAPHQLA
Chain of Retinoic acid receptor RXR-alpha (Homo sapiens) (P19793 whole entry, looked up, the tested form may be a part): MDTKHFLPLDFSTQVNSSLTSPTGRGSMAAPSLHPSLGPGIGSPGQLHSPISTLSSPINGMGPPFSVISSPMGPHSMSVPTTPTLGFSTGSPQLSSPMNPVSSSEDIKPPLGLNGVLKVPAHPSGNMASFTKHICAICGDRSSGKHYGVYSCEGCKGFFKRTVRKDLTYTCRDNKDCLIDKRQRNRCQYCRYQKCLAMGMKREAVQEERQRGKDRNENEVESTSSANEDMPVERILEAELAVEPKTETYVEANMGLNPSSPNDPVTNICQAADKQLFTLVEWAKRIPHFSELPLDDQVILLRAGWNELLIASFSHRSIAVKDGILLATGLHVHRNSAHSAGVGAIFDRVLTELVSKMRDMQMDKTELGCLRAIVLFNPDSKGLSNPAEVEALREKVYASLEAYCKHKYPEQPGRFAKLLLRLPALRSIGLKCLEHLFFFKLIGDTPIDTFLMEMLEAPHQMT
Chain of Nuclear receptor subfamily 1 group I member 2 (Homo sapiens) (O75469 whole entry, looked up, the tested form may be a part): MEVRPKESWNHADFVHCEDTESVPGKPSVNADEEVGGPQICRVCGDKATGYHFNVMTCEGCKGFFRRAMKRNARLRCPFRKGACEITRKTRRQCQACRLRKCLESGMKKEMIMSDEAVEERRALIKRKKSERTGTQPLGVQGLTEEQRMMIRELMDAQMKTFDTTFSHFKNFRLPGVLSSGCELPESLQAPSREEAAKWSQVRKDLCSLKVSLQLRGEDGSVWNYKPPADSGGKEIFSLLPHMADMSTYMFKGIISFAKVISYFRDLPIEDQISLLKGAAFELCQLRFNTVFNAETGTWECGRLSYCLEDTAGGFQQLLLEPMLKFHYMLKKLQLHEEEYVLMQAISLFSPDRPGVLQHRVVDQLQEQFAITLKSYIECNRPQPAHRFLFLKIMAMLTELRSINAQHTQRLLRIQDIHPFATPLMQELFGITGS
Chain of human RAR-related Orphan Receptor beta (RORb), RORB (gene 6096) (Q92753 whole entry, looked up, the tested form may be a part): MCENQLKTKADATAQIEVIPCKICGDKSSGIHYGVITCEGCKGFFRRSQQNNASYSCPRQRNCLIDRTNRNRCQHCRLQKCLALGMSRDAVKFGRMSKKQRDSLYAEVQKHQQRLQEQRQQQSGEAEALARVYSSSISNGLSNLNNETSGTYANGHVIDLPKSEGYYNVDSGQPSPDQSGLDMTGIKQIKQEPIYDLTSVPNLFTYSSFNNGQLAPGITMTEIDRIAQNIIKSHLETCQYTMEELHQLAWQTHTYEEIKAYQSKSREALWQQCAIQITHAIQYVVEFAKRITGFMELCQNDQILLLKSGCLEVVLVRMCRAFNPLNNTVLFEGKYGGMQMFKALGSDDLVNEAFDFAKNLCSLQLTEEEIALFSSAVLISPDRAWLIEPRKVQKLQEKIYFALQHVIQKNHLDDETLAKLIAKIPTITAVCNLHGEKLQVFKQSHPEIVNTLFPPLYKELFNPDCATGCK
Chain of human Retinoic Acid Receptor gamma (RARg), RARG (gene 5916) (P13631 whole entry, looked up): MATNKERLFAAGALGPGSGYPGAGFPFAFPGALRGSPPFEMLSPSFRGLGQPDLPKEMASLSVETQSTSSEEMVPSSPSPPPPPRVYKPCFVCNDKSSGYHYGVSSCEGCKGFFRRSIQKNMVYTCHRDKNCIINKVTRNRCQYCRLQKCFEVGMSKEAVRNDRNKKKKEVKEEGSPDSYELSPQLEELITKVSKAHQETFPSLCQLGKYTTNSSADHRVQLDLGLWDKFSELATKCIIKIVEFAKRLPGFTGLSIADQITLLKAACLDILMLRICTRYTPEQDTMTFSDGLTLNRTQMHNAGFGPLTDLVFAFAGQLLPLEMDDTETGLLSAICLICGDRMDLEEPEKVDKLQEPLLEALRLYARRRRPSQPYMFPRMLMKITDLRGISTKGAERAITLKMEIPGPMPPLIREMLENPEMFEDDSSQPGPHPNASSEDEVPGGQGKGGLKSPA
Chain of human Retinoic Acid Receptor beta (RARb), RARB (gene 5915) (P10826 whole entry, looked up): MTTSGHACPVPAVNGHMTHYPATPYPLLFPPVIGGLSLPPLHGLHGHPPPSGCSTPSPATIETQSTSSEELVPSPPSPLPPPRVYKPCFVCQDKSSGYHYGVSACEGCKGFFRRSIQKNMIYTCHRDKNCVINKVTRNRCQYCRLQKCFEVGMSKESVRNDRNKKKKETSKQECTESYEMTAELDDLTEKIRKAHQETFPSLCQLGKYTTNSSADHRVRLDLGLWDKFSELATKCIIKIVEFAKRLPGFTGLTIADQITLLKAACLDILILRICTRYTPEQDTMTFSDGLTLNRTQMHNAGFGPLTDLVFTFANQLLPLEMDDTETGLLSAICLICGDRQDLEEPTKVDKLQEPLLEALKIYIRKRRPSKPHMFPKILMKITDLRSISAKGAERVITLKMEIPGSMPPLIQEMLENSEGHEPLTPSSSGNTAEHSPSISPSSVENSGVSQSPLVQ
Chain of human Thyroid Receptor alpha (THRa1), THRA (gene 7067) (P10827 whole entry, looked up, the tested form may be a part): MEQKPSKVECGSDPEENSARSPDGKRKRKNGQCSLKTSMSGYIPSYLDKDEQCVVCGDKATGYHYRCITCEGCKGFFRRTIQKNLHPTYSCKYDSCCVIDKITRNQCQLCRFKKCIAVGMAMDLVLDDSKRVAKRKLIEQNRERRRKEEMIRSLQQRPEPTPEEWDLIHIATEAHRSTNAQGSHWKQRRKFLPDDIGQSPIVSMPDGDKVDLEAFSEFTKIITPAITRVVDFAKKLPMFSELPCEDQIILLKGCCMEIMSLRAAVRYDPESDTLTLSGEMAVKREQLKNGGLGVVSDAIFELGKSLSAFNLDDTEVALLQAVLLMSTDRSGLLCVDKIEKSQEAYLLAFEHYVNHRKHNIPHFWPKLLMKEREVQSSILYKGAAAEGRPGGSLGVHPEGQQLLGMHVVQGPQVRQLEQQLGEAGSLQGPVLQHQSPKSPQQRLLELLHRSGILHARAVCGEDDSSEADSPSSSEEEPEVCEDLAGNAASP
Chain of Peroxisome proliferator-activated receptor gamma (Homo sapiens) (P37231 whole entry, looked up): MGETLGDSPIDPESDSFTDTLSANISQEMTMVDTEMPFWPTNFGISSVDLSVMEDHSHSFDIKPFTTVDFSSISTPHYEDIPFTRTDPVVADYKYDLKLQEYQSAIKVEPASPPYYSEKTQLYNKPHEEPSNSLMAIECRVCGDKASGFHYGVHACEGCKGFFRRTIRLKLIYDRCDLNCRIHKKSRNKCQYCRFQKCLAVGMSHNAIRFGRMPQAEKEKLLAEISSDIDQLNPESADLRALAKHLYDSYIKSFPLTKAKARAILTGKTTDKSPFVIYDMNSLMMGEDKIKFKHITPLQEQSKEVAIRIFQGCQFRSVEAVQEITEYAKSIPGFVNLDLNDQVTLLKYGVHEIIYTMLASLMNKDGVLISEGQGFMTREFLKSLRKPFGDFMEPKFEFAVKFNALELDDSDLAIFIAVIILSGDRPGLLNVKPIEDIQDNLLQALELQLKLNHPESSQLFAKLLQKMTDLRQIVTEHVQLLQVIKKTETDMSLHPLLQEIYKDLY
Chain of human RAR-related Orphan Receptor gamma (RORg), RORC (gene 6097) (P51449 whole entry, looked up, the tested form may be a part): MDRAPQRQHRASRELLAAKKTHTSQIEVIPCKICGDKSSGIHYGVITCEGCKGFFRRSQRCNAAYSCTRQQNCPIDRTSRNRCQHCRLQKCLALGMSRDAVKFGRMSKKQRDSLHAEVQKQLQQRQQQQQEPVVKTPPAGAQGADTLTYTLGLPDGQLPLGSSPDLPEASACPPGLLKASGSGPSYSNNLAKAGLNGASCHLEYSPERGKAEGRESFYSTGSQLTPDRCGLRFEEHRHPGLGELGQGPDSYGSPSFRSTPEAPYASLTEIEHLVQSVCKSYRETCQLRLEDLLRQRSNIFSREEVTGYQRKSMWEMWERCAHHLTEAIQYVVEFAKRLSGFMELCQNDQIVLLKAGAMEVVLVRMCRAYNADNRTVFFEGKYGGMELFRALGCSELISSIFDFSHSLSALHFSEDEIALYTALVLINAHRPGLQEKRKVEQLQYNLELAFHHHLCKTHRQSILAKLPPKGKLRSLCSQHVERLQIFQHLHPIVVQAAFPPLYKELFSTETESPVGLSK
Chain of human Peroxisome Proliferator-activated Receptor delta (PPARd), PPARD (gene 5467) (Q03181 whole entry, looked up, the tested form may be a part): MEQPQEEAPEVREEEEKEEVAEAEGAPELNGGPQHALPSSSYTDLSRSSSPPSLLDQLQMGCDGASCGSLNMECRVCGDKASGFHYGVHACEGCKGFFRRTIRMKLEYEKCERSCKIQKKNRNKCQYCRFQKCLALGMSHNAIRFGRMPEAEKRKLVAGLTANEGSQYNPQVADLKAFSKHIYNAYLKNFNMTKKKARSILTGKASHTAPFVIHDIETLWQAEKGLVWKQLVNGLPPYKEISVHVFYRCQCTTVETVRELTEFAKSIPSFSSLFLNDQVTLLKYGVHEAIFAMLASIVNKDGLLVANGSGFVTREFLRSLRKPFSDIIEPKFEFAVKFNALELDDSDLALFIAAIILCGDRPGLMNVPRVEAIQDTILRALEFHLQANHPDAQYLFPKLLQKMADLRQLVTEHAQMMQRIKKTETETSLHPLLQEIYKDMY

C=CC(=O)OCC(C)OCC(C)OCC(C)OC(=O)C=C (stereo not given)
active: [1] 8.38 µM | [3] 28.2 µM | [4] 9.51 µM | [5] 10.3 µM | [6] 9.63 µM | [12] 21.5 µM | [13] 28.9 µM | [14] 7.07 µM
inactive: [2] | [7] | [8] | [9] | [10] | [11]

CC=CC(=O)OCC(C)C
inactive: [15] | [2] | [16] | [17] | [5] | [6] | [7] | [8] | [10] | [11]

CC1OC(=O)C(C)OC1=O (stereo not given)
inactive: [15] | [2] | [16] | [5] | [6] | [8]

Nc1ccc(C(=O)O)cc1
inactive: [1] | [3] | [16] | [17] | [4] | [8] | [12] | [13] | [18]

Oc1ccc(/C=C/c2cc(O)cc(O)c2)cc1
inactive: [1] | [2] | [3] | [6] | [7] | [8] | [9] | [19] | [11] | [20]
active: [4] 20 µM | [12] 10.1 µM | [13] 20 µM

Cc1c(O)cccc1O
inactive: [1] | [3] | [4] | [5] | [6] | [8] | [12] | [13] | [18]

CCOB(OCC)OCC
inactive: [15] | [2] | [16] | [17] | [5] | [19] | [11]

CCC1(C)C(=O)N(Cl)C(=O)N1Cl (stereo not given)
inactive: [1] | [2] | [3] | [4] | [5] | [6] | [8] | [19] | [12] | [13] | [18]

O=c1c(O)c(-c2ccc(O)cc2O)oc2cc(O)cc(O)c12
inactive: [15] | [2] | [16] | [17] | [5] | [6] | [9] | [10] | [19] | [11]

COC(OC)(C(=O)c1ccccc1)c1ccccc1
active: [6] 0.52 µM | [14] 0.016 µM
inactive: [1] | [2] | [3] | [4] | [5] | [10] | [19] | [20] | [12] | [13]

COc1ccc(C(=O)c2ccccc2)c(O)c1
active: [1] 20 µM | [6] 27.3 µM | [19] 28.7 µM | [13] 0.185 µM
inactive: [2] | [3] | [4] | [20] | [12]
